CRFR2-BP ag = agonists of CRF-BP/CRF-R2 complex, primary screen, cell-based, HEK293, calcium dye fluorescence, uHTS; activation, % at 13.2 µM; hit rate 0.46% among 350,000; calcium dye fluorescence (FLIPR); percent of saturating CRF peptide response; CRF-binding protein / CRF receptor 2 complex (human);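 active = activation of at least 50%, plus an integration ratio under a set limit after plate pattern correction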
TMEM16A inh = TMEM16A chloride channel inhibitors, primary screen, cell-based, HTS. normalized B-score (activity score, 25-100; higher = stronger inhibition) at 10 µM. HEK293 TMEM16A/YFP iodide influx fluorescence, ionomycin. hit rate 1.2% among 310,000. Anoctamin-1 (Mus musculus), Q8BHY3;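 active = ratio plate-corrected score three or more library SD toward inhibition, starting fluorescence score within five deviations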;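 also: score derived from kinetic fluorescence span divided by baseline fluorescence per well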
Target sequence (Q8BHY3 whole entry, looked up): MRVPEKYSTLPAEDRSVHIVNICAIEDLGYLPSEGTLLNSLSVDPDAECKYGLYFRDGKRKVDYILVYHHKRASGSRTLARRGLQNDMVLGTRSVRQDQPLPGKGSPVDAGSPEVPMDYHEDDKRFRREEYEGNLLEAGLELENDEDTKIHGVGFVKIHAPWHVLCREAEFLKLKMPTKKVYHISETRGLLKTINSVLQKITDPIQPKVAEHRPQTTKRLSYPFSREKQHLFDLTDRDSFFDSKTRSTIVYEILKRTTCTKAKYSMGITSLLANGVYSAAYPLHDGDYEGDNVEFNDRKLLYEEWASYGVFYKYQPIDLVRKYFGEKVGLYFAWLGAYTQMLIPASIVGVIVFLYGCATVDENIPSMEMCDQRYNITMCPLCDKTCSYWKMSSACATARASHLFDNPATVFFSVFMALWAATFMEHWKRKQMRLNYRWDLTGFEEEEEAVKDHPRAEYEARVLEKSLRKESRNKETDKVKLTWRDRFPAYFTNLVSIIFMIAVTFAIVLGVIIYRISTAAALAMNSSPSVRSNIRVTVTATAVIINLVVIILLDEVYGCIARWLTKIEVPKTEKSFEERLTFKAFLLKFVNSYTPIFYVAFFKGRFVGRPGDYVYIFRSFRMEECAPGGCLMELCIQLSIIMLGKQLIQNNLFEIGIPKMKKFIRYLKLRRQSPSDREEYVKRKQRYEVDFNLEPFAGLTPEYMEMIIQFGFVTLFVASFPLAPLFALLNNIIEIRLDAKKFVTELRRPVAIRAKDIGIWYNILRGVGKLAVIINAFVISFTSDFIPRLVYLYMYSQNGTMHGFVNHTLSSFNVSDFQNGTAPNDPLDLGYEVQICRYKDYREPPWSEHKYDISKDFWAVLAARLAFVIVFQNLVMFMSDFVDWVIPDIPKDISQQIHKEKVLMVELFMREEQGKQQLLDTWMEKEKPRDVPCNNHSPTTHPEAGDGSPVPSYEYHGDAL
RTF Ca sens inh = cardiac RTF calcium sensitivity inhibitors, primary screen, biochemical, IANBD-TnC fluorescence, EC70 calcium. Troponin I, cardiac muscle (Homo sapiens) + Troponin T, cardiac muscle (Homo sapiens) + …. IANBD-labeled cardiac RTF, Ca2+ fluorescence. inhibition, % at 7.15 µM. hit rate 0.12% among 340,000;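 active = inhibition above the mean inhibition of all tested compounds plus 3 SD, cut at about 17% in these data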;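 also: assay run at fixed EC70 calcium of 1.6 mM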
ANO1 activ = TMEM16A chloride channel activators or potentiators, primary screen, cell-based, HTS | B-score at 10 µM | Anoctamin-1 (Mus musculus), Q8BHY3 | hit rate 0.3% among 340,000 | HEK293 TMEM16A/YFP-H148Q/I152L, iodide quench fluorescence; active compounds read low | AID 623877, 2012;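 active = fluorescence-ratio B-score plate-corrected deviation score at least 3 library SD below zero, with starting fluorescence score within 5 deviations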;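 also: channel opened by trigger with iodide after compound preincubation; score built on the fluorescence ratio of max minus min over baseline; more negative score means more quench and so TMEM16A activation or potentiation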
RTF Ca sens act = cardiac RTF calcium sensitivity activators, primary screen, biochemical, IANBD-TnC fluorescence, EC20 calcium; Troponin I, cardiac muscle (Homo sapiens) + Troponin T, cardiac muscle (Homo sapiens) + …; IANBD-labeled TnC RTF fluorescence at EC20 calcium; 0% EC20 calcium, 100% full calcium; activation, % at 7.2 µM; hit rate 0.24% among 340,000; AID 493008, 2010;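 active = activation above the mean over all tested compounds plus 3 SD, cut at about 30% in these data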;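 also: rise in fluorescence read as greater calcium sensitivity of cardiac thin filaments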
CRFBP-R2 block = antagonists of CRF-BP/CRF-R2 complex, primary screen, cell-based, HEK293, calcium dye fluorescence, uHTS | AID 588475, 2011 | hit rate 0.59% among 350,000 | CRF-induced calcium fluorescence | inhibition, % at 11.8 µM;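 active = inhibition of the ligand-induced calcium signal above about 50% at the single tested concentration, limit read from the data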
Of the large screens only hits and unclear results are named; the others gave an inactive call. Rows were chosen to be rich in hits. Some 2.4% of all compounds tested hit in one or more screens of this group.

CC(C)(C)n1nnnc1C(c1ccc(C(F)(F)F)cc1)N(Cc1ccc(F)cc1)Cc1ccco1 (stereo not drawn)	none
O=C(NCCCNc1ccc(C(F)(F)F)cc1[N+](=O)[O-])c1ccc(Cl)cc1	TMEM16A inh 100
CCN(CC)c1ccc2cc(C(=O)NNC(=O)c3ccc(S(=O)(=O)N4CCCCC4)cc3)c(=O)oc2c1	CRFR2-BP ag 266
O=C(O)c1cccc(NN=C2c3ccccc3-c3ccccc32)c1	none (no result: TMEM16A inh)
Cc1cc(/C=N/NC(=O)c2ccoc2C)cc(C)c1O	CRFBP-R2 block 68 (no result: TMEM16A inh, RTF Ca sens inh, ANO1 activ, RTF Ca sens act)
COCCNC(=O)c1cccc(OC2CCN(Cc3ccccc3C)CC2)c1	none
Cc1c(Cl)ccc2c1NC(=O)[C@]21N[C@@H](CCC(N)=O)[C@H]2C(=O)N(c3ccc(F)cc3)C(=O)[C@H]21	none
COc1cc(-c2nc(CN3CCN(c4ncccn4)CC3)c(C)o2)ccc1F	none
Cc1ccc(C(=O)NCc2ccncc2)cc1S(=O)(=O)N1CCCCC1	none
O=C(COC(=O)c1ccc(Cl)c(S(=O)(=O)N2CCCCC2)c1)NC1CCCCC1	none (no result: TMEM16A inh, RTF Ca sens inh, ANO1 activ, RTF Ca sens act)
COC(=O)[C@@]1(Cc2ccccc2)[C@H]2C(=O)N(C)C(=O)[C@H]2[C@H]2CN=C(SCc3ccc(Cl)cc3)N21	none (no result: TMEM16A inh, ANO1 activ)
O=C(NCc1ccc2c(c1)OCO2)C1CCN(S(=O)(=O)c2cccs2)CC1	none
Cn1c(=O)cc(OCC(=O)NCc2cccs2)c2ccccc21	none
COc1ccc(N2CCN(C(=O)C(Cc3ccccc3)n3cccc3)CC2)cc1 (stereo not drawn)	ANO1 activ -15
O=C(C[n+]1ccc(C(=O)NCCCO)cc1)c1cccc(Br)c1	none
COc1ccc(S(=O)(=O)Nc2nc3ccccc3nc2NCC2CCCO2)cc1 (stereo not drawn)	CRFBP-R2 block 113.1
COc1ccc(C(C(=O)NC2CCCCC2)N(C(=O)c2sc(C)nc2C)c2ccc(OC)cc2)cc1 (stereo not drawn)	CRFBP-R2 block 64.3
CCC(=O)c1ccc(OCC(O)CN(CCc2ccccc2)Cc2ccccc2)cc1 (stereo not drawn)	TMEM16A inh 100
O=C/C(=C\Nc1ccccn1)c1nc2ccccc2o1	none
COc1ccc(S(=O)(=O)N(C)CC(=O)NCCc2ccccc2)cc1OC	none
CCNC(=S)N(CCc1ccc(S(N)(=O)=O)cc1)C1CC(=O)N(c2ccccc2)C1=O (stereo not drawn)	CRFR2-BP ag 97
CCC1(CC)NC(=O)N(CC(=O)NC(=O)NCc2ccccc2)C1=O	none
COc1ccc(OCCN2CCN(C(=O)c3ccc(OC)cc3)CC2)cc1	TMEM16A inh 100
CCN1C/C(=C/c2ccc(N3CCOCC3)cc2)C(=O)/C(=C/c2ccc(N3CCOCC3)cc2)C1	CRFR2-BP ag 114
CCOC(=O)N1CCN(S(=O)(=O)c2cc(OCC(=O)NC3CCCCC3)c(C)cc2Cl)CC1	none
CCN(CC(=O)Nc1ccccc1C(F)(F)F)C(=O)c1ccc(-n2nc(C)c(CCC(=O)OC)c2C)cc1	RTF Ca sens act 62 (no result: TMEM16A inh)
CCC1Oc2ccc(C)cc2N(CC(=O)N2CCCC2)C1=O (stereo not drawn)	none
CCCn1c(SCC(=O)N2CC(=O)Nc3ccccc32)nc2ccccc21	CRFR2-BP ag 55.9
Cc1cc(C)cc(OCCNC(=O)CCc2ccccc2)c1	none
COc1ccc(/C=N/NS(=O)(=O)c2ccccc2)cc1OC(=O)c1ccc(C)cc1	CRFBP-R2 block 51
Cc1ncsc1C(=O)N1CCCC(C(=O)c2ccc3ccccc3c2)C1 (stereo not drawn)	CRFBP-R2 block 60
CCOC(=O)C[C@H]1c2cc(F)ccc2S(=O)(=O)N1Cc1ccc(OC)cc1	none
O=C(CN1CCOc2ccccc21)N1CCN(c2cccc(Cl)c2)CC1	none
CCOc1cc(/C=C2\CCCc3c2nc2ccccc2c3C(=O)O)ccc1OC	CRFR2-BP ag 201
O=C(NC1CCCCC1)c1ccc(S(=O)(=O)c2ccccc2Cl)c([N+](=O)[O-])c1	none (no result: CRFR2-BP ag, RTF Ca sens inh, ANO1 activ, RTF Ca sens act, CRFBP-R2 block)
Cc1ccc(S(=O)(=O)N2CCC(NC(=O)c3cccc(C)c3)CC2)cc1	ANO1 activ -7.1
COc1ccc2cc(C(=O)N3CCN(Cc4ccc5c(c4)OCO5)CC3)[nH]c2c1	CRFBP-R2 block 50
CCc1noc(C)c1C(=O)NNC(=O)COc1ccccc1C	none (no result: TMEM16A inh)
Cc1ccc(S(=O)(=O)N(Cc2ccccc2)c2ccccc2C(=O)Nc2ccccc2C(=O)NCc2ccco2)cc1	none
CC(C)(C)c1cc(CCC(=O)NNC(=S)NC(=O)c2ccccc2)cc(C(C)(C)C)c1O	CRFR2-BP ag 158, TMEM16A inh 100, ANO1 activ -6.1
Cc1nn(S(=O)(=O)c2ccccc2)c(C)c1Sc1ccc([N+](=O)[O-])cc1	TMEM16A inh 25
Cc1ccc(S(=O)(=O)N(Cc2ccccc2)c2ccccc2C(=O)NCc2ccco2)cc1	CRFBP-R2 block 71
CCOC(=O)c1cnn(-c2ccccc2)c1NC(=O)c1ccc(C)cc1	TMEM16A inh 25
COc1ccc(-n2c(-c3ccc(Cl)cc3)c[n+]3c2CCc2ccccc2-3)cc1	none
O=C(Nc1nccs1)c1ccc(NC(=O)C2CC=CCC2C(=O)O)cc1 (stereo not drawn)	none
COc1ccc(-c2cc(C(F)(F)F)c3c(N)c(C(=O)NCCSC)sc3n2)cc1	CRFR2-BP ag 66.3, RTF Ca sens act 63.1
CCc1cc(/C(Cc2ccc3ccccc3n2)=N\O)c(O)cc1O	TMEM16A inh 100
COC(=O)C1(CC2CC(c3ccccc3)=NO2)CCN(C(=O)OC(C)(C)C)CC1 (stereo not drawn)	TMEM16A inh 25
COc1ccc(C(C(=O)NC2CCCC2)N(C(=O)c2ccoc2C)c2cc(C)cc(C)c2)cc1 (stereo not drawn)	CRFBP-R2 block 82.8
O=C(O)c1ccc(COc2ccc3c(c2)CCC3)cc1	none
COc1ccc(CCNC(=O)CCCCCNc2nc(=S)[nH]c3ccccc23)cc1OC	none
N=c1oc2c3c4c(cc2cc1C(=O)Nc1ccccc1)CCCN4CCC3	CRFR2-BP ag 271, RTF Ca sens act active
COc1cc(OC)cc(C(=O)N(Cc2ccco2)c2c(N)n(Cc3ccccc3)c(=O)[nH]c2=O)c1	RTF Ca sens act 31 (no result: TMEM16A inh)
CCOC(=O)C1(CC2CCCCO2)CCN(Cc2cc3ccccc3[nH]2)CC1 (stereo not drawn)	CRFR2-BP ag 126.2
CC(C)Cn1cc(Cl)c(=O)n(CC(C)C)c1=O	none
N#Cc1nc(-c2ccccc2Cl)oc1NCc1ccco1	ANO1 activ -4.7
O=C(CN1CCN(C(=O)C2CCCO2)CC1)Nc1ccc(Br)cc1 (stereo not drawn)	none
O=C(O)CN1C(=O)/C(=C\c2ccc(OC(=O)c3ccco3)cc2)SC1=S	ANO1 activ -5.9
COc1cc(/C=C/C(O)=C/C(=O)/C=C/c2ccc(O)cc2)ccc1O	CRFR2-BP ag 113 (no result: TMEM16A inh)
COc1cc(/C=C2/C(=O)c3cccc([N+](=O)[O-])c3C2=O)c(Br)cc1O	TMEM16A inh 25
